# Screens from PubChem BioAssay.
# IDE inh: inhibitors of human insulin-degrading enzyme in cells; P14735; HEK cells, FAbetaB cleavage, fluorescence polarization; inhibition, % at 5.59 µM; 0.41% of 320,000 active;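 active means percent inhibition above the average of all tested compounds plus 3 SD, set per screening campaign, cut at about 16% in these data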;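 further: IDE supplied by intact live HEK cells; FP after avidin binding of uncleaved biotin substrate so inhibition keeps polarization high; 0% = DMSO wells and 100% = 60 µM reference IDE inhibitor Ii1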
# Target sequence (P14735 whole entry, looked up): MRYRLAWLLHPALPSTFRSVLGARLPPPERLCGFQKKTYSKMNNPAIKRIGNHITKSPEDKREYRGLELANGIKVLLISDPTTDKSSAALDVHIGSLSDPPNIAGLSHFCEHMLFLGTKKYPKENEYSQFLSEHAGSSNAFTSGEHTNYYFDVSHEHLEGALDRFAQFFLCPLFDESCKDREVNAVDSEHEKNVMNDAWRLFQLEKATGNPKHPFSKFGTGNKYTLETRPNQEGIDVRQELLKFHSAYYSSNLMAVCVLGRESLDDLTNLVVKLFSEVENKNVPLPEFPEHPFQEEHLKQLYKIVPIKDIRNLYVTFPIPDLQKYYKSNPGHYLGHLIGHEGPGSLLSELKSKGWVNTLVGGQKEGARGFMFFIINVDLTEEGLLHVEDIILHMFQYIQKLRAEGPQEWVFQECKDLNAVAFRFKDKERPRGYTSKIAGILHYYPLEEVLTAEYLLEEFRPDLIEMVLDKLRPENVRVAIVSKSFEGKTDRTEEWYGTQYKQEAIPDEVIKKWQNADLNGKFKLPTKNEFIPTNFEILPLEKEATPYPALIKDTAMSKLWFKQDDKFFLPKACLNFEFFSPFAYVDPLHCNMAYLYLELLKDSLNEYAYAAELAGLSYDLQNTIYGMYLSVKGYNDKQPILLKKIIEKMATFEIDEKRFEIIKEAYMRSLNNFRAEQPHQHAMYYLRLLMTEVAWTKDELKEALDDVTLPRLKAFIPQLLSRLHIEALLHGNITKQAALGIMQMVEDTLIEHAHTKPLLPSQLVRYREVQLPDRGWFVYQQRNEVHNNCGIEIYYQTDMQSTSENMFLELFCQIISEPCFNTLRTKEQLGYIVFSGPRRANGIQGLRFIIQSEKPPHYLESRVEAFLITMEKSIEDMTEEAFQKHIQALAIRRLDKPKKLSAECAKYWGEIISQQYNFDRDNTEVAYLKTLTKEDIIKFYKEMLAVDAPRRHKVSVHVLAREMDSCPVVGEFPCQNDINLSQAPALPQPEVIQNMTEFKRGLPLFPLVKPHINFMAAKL
# CHT inh: inhibitors of human choline transporter CHT | AID 488975 | CHT-expressing cells, membrane potential dye, choline response; active compounds read low | Q9GZV3 | B-score at 10 µM | 0.86% of 310,000 active;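 active means B-score over 3 SD under the library average, and starting fluorescence ratio not unusually high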;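 further: choline stimulus applied at its EC90 after an EC20 pre-addition; B-score computed on integrated fluorescence ratio after choline addition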
# TMEM16A inh: inhibitors of mouse TMEM16A calcium-activated chloride channel. Q8BHY3. HEK293 TMEM16A/YFP iodide influx fluorescence, ionomycin. normalized B-score (activity score, 25-100; higher = stronger inhibition) at 10 µM. 1.2% of 310,000 active. AID 588511;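 active means ratio plate-corrected score three or more library SD toward inhibition, starting fluorescence score within five deviations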;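 further: score derived from kinetic fluorescence span divided by baseline fluorescence per well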
# IDE act: IDE (human) activation, cell-based; HEK cells, FAbeta-B cleavage, fluorescence polarization; 0% vehicle, 100% cell-free pure enzyme wells; activation, % at 5.96 µM; 0.073% of 340,000 active; AID 493087;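 active means activation above the mean of all tested compounds plus 3 SD, set per screening campaign, cut at about 17% in these data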
# CHT PAM: allosterically activates the human high affinity choline transporter. 0.49% of 310,000 active. AID 488977. CHT-expressing cells, membrane potential dye, choline EC20; active compounds read high; LV-AA mutant CHT in HEK293 cells. Q9GZV3. B-score at 10 µM;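 active means initial fluorescence not abnormally high and integrated response B-score, plate-corrected, over 3 SD above library mean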
# TMEM16A act: mouse TMEM16A channel activation, primary screen; B-score at 10 µM; AID 623877; HEK293 TMEM16A/YFP-H148Q/I152L, iodide quench fluorescence; active compounds read low; 0.3% of 340,000 active; Q8BHY3;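 active means fluorescence-ratio B-score plate-corrected deviation score at least 3 library SD below zero, with starting fluorescence score within 5 deviations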;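 further: channel opened by trigger with iodide after compound preincubation; score built on the fluorescence ratio of max minus min over baseline; more negative score means more quench and so TMEM16A activation or potentiation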
# CHT act confirm: confirmation of human choline transporter (CHT) activators; shares compounds with CHT PAM; CHT-expressing cells, membrane potential dye fluorescence (FDSS); % of choline EC20–EC90 response window; HEK293 expressing CHT LV-AA mutant; choline added at its EC20; activation, % at 10 µM; 91% of 2,500 active;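 active means primary screen active, with duplicate mean activation above negative control mean plus 3 SD, cut at about 11% in these data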
# HEK293 MP dye: CHT activator counter-screen hit in parental HEK293 cells; shares compounds with CHT PAM; membrane potential dye fluorescence (FDSS); measured after EC20 choline addition; ratio readout change at 10 µM, hits read low; 62% of 2,500 active; AID 623908;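 active means duplicate-averaged ratio beyond 3 SD from buffer wells, up or down, though filed actives are nearly all decreases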
# TMEM16A reconf: re-confirmation of mouse TMEM16A chloride channel inhibitors | shares compounds with TMEM16A inh | HEK293 TMEM16A/YFP-H148Q, iodide quench fluorescence; ionomycin added to raise cell calcium | inhibition, % at 10 µM | 39% of 2,300 active;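 active means mean duplicate percent inhibition, scaled so buffer wells are 0 and the reference blocker 100, over three buffer SD above buffer mean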
# HEK293 Ca mobil: alters calcium mobilization in TMEM16A HEK293 cells, counter-screen. shares compounds with TMEM16A inh. TMEM16A/YFP HEK293, Fluo4 calcium mobilization. calcium response (% of ionomycin), % at 10 µM. 2% of 2,300 active. AID 652231;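 active means duplicate-averaged calcium signal over 20% of the ionomycin maximum, relative to buffer baseline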;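 further: each well's signal is peak minus trough fluorescence divided by its pre-addition baseline; 0% = buffer wells and 100% = ionomycin wells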
# YFP-HEK293 quench: acts in parental YFP-HEK293 cells lacking TMEM16A, counter-screen; 2,300 tested, under 10 active; YFP ratio F(max-min)/F0 at 10 µM; shares compounds with TMEM16A inh; iodide YFP quench, ionomycin;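 active means yellow fluorescent protein signal ratio exceeding the buffer control mean by over 5 SD of those controls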;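 further: ratio is mean of duplicate wells from kinetic YFP trace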
# ClC-1 inh: selectivity of TMEM16A inhibitors: inhibition of rat ClC-1 chloride channel; shares compounds with TMEM16A inh; CHO ClC-1-YFP, iodide influx fluorescence quench; iodide control reads 0, buffer control 100; ratio percent, % at 10 µM; 2,300 tested, under 10 active; AID 652236;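 active means duplicate-mean ratio percent above the mean of iodide-only control wells, which defines zero, plus 5 of their SD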;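 further: higher percent means stronger block of ClC-1 iodide influx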
# Starred values were filed as active, the others as inactive; i = inactive; . = not tested or not shown. This is a sample that favours compounds with a hit; in the whole collection about 2.7% have one here.
SMILES,IDE inh,CHT inh,TMEM16A inh,IDE act,CHT PAM,TMEM16A act,TMEM16A reconf,HEK293 Ca mobil,YFP-HEK293 quench,ClC-1 inh,others
Cc1ccc(NC(NC(=O)c2cccs2)C(Cl)(Cl)Cl)cc1C (centres undefined),-3.0,i,100*,6.5,i,i,28.5%*,i,-1.21,-9.5,
CC(=O)Nc1ccc(S(=O)(=O)N(C)CC(=O)NNc2c(F)c(F)cc(F)c2F)cc1,-0.7,.,.,1.8,.,i,.,.,.,.,
Cn1c(SCc2nc(-c3ccccc3)no2)nnc1-c1ccco1,6.5,i,i,-4.3,i,.,.,.,.,.,
COc1ccc(Cn2c(=O)[nH]c3cc(C(=O)N4CCN(Cc5ccccc5)CC4)ccc3c2=O)cc1,2.2,i,25*,3.5,i,i,i,i,-1.13,-15.5,
Cc1onc(-c2ccccc2)c1C(=O)NC(=S)NNC(=O)c1cc(-c2ccc(F)cc2)n[nH]1,-0.8,i,25*,7.4,i,i,i,i,-0.844,2.0,
O=C(CN(C(=O)c1csnn1)c1cccc2ccccc12)NCc1ccc(F)cc1,0.4,i,i,2.4,i,i,.,.,.,.,
COc1cc(C=O)ccc1OCCOc1ccccc1[N+](=O)[O-],1.8,i,i,5.6,i,i,.,.,.,.,
O=C(CN1CCN(Cc2ccccc2)C1=O)NCc1ccc(Cl)cc1,-2.6,i,i,0.4,i,i,.,.,.,.,
CC(C)C(=O)N[C@@H]1c2ccccc2CC[C@@H]1O,.,.,.,5.4,.,.,.,.,.,.,
CC(=O)c1cccc(NCC(=O)N2CCN(S(=O)(=O)c3ccccc3)CC2)c1,1.2,.,.,2.7,.,i,.,.,.,.,
Cc1cccc(Cc2c(C)nc3c(C(=O)N4CCN(Cc5ccc6c(c5)OCO6)CC4)cnn3c2C)c1,-1.8,i,25*,4.6,i,i,i,i,-1.07,-5.0,
COc1ccc(Br)cc1C(=O)Nc1ccc(Cc2ccncc2)cc1,1.5,i,i,-4.5,i,i,.,.,.,.,
Cc1cc(C)nc(/N=C(\N)Nc2ccc(SC(F)F)cc2)n1,2.2,i,100*,-0.1,i,i,i,32.0%*,-0.978,-6.0,CHT act confirm=46.2*;HEK293 MP dye=-49*
Cc1cccc(N(C)S(=O)(=O)c2ccc(-c3cc(C)no3)s2)c1,-1.4,i,25*,1.0,i,i,i,i,-0.883,-7.5,CHT act confirm=39.4*;HEK293 MP dye=i
O=C(Nc1ccc(F)cc1F)c1ccc(S(=O)(=O)NCc2ccco2)cc1,-1.2,.,.,2.5,.,i,.,.,.,.,
Cc1ccc(-c2nc(CSCC(=O)N3CCN(C(=O)c4ccco4)CC3)c(C)o2)cc1,8.0,i,i,-1.6,i,i,.,.,.,.,
Cc1ccc(C(C)NC(=O)C2CCCO2)cc1C (centres undefined),2.5,i,i,11.1,i,i,.,.,.,.,
Cc1c(C(=O)Nc2ccc3c(c2)OCO3)sc2nc(-c3ccccc3)cn12,10.6,i,i,-5.8,i,i,.,.,.,.,
CCN(Cc1ccncc1)Cc1cn(C)nc1-c1ccc(Oc2ccccc2)cc1,5.8,i,100*,6.4,i,i,i,i,-1.19,-5.5,CHT act confirm=19.2*;HEK293 MP dye=i
O=C(COC(=O)Cc1c(Cl)cccc1Cl)Nc1ccccc1-c1ccccc1,8.0,i,25*,9.3,i,i,i,i,-1.02,-6.5,
O=S(=O)(Nc1nc2ccccc2nc1N1CCc2ccccc2C1)c1ccc(Cl)cc1,1.2,i,25*,5.5,i,i,50.5%*,i,-0.792,-16.5,
O=C(Nc1cccc(S(=O)(=O)N2CCCCC2)c1)c1ccccc1NS(=O)(=O)c1ccc(F)cc1,3.1,i,100*,7.1,i,i,39.5%*,i,-1,-11.5,
CCCCCc1cc(O)c2c(C)cc(=O)oc2c1,-0.5,i,100*,1.1,i,i,16.5%*,i,-0.971,-7.5,
O=C(NC1(C(F)(F)F)Oc2ccccc2O1)N1CCCC1,1.1,i,100*,4.5,6.62*,i,i,i,-1,3.5,CHT act confirm=0.5;HEK293 MP dye=i
COc1ccc(NC(=O)N2CCCC2)cc1OC,-3.5,i,25*,7.3,i,i,i,i,-1.12,-7.0,
SMILES,IDE inh,CHT inh,TMEM16A inh,IDE act,CHT PAM,TMEM16A act,TMEM16A reconf,HEK293 Ca mobil,YFP-HEK293 quench,ClC-1 inh,others
c1cc2nncn2nc1N1CCCC1,-0.9,i,i,3.0,i,i,.,.,.,.,
O=C(Nc1ccc(C(=O)OC2CCCCC2)cc1)c1ccncc1,-0.8,i,i,-4.9,i,i,.,.,.,.,
N#Cc1c(-c2cccc(Br)c2)cc(-c2cccnc2)nc1N,8.5,i,25*,-6.3,i,i,25.0%*,i,-0.994,-9.0,
Cc1sc2c(=O)n3c(nc2c1C(=O)NCCCN1CCOCC1)CCCCC3,2.0,i,100*,-2.5,6.9*,i,i,i,-0.948,-10.0,CHT act confirm=50.7*;HEK293 MP dye=-40.1*
CCOC(=O)C1C(=O)NC(c2ccccc2)=NC1c1cccc(Br)c1 (centres undefined),1.4,i,i,1.9,i,i,.,.,.,.,
CCOC(=O)N1CCN(CC(O)COc2ccccc2[N+](=O)[O-])CC1 (centres undefined),5.3,i,i,5.3,i,.,.,.,.,.,
CC(=O)c1c(C)[nH]c(C(=O)OCc2ccc([N+](=O)[O-])cc2)c1C,9.1,i,i,3.2,i,i,.,.,.,.,
